Test results published in the supplement of paper PMC10849652.
Targets with a hit are over-represented here; the source holds about 8,800 in all. About 0.5% of all pairs of compound and target were hits.

Assays:
Test in all cases: log2 fold change, soluble protein after heating vs DMSO (PISA); higher = thermal stabilisation; K562 lysate, 10 uM; active = over 0.2 and 3.5 SD of the protein, either way, in both replicates (recomputed)
nilotinib = compound: Cc1cn(-c2cc(NC(=O)c3ccc(C)c(Nc4nccc(-c5cccnc5)n4)c3)cc(C(F)(F)F)c2)cn1 [nilotinib]
How it was run: (§1)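 Soluble protein was defined as the supernatant remaining after 21,000xg for 90 min, following pooling of heated aliquots and adjustment to 0.5% NP-40 at 4°C. Before that, crude K562 extract at 1 mg/mL protein in PBS pH 7.4 with 1 mM MgCl2 was treated with 10 μM compound for 30 min and heated for 3 min across 48°C-58°C. Quantification used TMTpro 16plex LC-MS/MS with channel sums equalised, and values are log-two fold changes in thermal stability relative to solvent controls from duplicates.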

[1] = compound: Cc1nc(Nc2n[nH]c3c2CN(C(=O)N[C@H](CN(C)C)c2ccccc2)C3(C)C)c2sccc2n1
How it was run: as §1

dasatinib = compound: Cc1nc(Nc2ncc(C(=O)Nc3c(C)cccc3Cl)s2)cc(N2CCN(CCO)CC2)n1 [dasatinib]
How it was run: as §1

[2] = compound: Cc1ncc(-c2ccnc(Nc3ccc(S(C)(=O)=O)cc3)n2)n1C(C)C
How it was run: as §1

[3] = compound: Cn1cc(-c2ccc3c(c2)CCN3C(=O)Cc2cccc(C(F)(F)F)c2)c2c(N)ncnc21
How it was run: as §1

quisinostat = compound: Cn1cc(CNCC2CCN(c3ncc(C(=O)NO)cn3)CC2)c2ccccc21 [quisinostat]
How it was run: as §1

tipifarnib = compound: Cn1cncc1[C@@](N)(c1ccc(Cl)cc1)c1ccc2c(c1)c(-c1cccc(Cl)c1)cc(=O)n2C [tipifarnib]
How it was run: as §1

[4] = compound: NC(=O)Nc1cc(-c2cccc(F)c2)sc1C(=O)N[C@H]1CCCNC1
How it was run: as §1

[5] = compound: NC(=O)c1cnc(N[C@@H]2CCCC[C@@H]2N)nc1Nc1cccc(-n2nccn2)c1
How it was run: as §1

[6] = compound: NC1(c2ccc(-c3nc4ccn5c(=O)[nH]nc5c4cc3-c3ccccc3)cc2)CCC1
How it was run: as §1

[7] = compound: NCC(=O)Nc1ccc(-n2nc(C(F)(F)F)cc2-c2ccc3c(ccc4ccccc43)c2)cc1
How it was run: as §1

vorinostat = compound: O=C(CCCCCCC(=O)Nc1ccccc1)NO [vorinostat]
How it was run: as §1

silmitasertib = compound: O=C(O)c1ccc2c(c1)nc(Nc1cccc(Cl)c1)c1ccncc12 [silmitasertib]
How it was run: as §1

[8] = compound: O=C1NC(=O)C(c2cnc3ccccn23)=C1c1cn2c3c(cc(F)cc13)CN(C(=O)N1CCCCC1)CC2
How it was run: as §1

entospletinib = compound: c1cn2cc(-c3ccc4cn[nH]c4c3)nc(Nc3ccc(N4CCOCC4)cc3)c2n1 [entospletinib]
How it was run: as §1

Measured: log2 fold change

FHOD1 (UniProt Q9Y613)
inactive: nilotinib 0.005 | [1] 0.017 | dasatinib -0.05 | [2] -0.007 | [3] 0.002 | quisinostat 0.017 | tipifarnib -0.017 | [4] 0.039 | [5] 0.014 | [6] 0.023 | [7] -0.018 | silmitasertib 0.008 | [8] -0.02 | entospletinib -0.002
active: vorinostat -0.47

EXOC4 (UniProt Q96A65)
active: vorinostat -0.389
inactive: nilotinib 0.015 | [1] -0.012 | dasatinib -0.083 | [2] 0.015 | [3] 0.072 | quisinostat -0.009 | tipifarnib -0.036 | [4] 0.053 | [5] 0.013 | [6] -0.068 | [7] 0.009 | silmitasertib 0.041 | [8] -0.022 | entospletinib -0.006

DYRK1A (UniProt Q13627)
inactive: nilotinib -0.018 | [1] 0.062 | dasatinib -0.021 | [2] 0.031 | [3] 0.033 | quisinostat -0.026 | tipifarnib -0.06 | [4] 0.072 | [5] -0.01 | [6] -0.013 | [7] 0.021 | vorinostat -0.253 | [8] 0.01 | entospletinib 0.005
active: silmitasertib 0.247

EP300 (UniProt Q09472)
active: vorinostat -0.338
inactive: nilotinib 0.036 | [1] 0.037 | dasatinib -0.028 | [2] 0.081 | [3] 0.007 | quisinostat 0.03 | tipifarnib -0.043 | [4] 0.036 | [5] 0.023 | [6] 0.046 | [7] 0.018 | silmitasertib 0.06 | [8] 0.015 | entospletinib -0.005

FREM2 (UniProt Q5SZK8)
Chain of UniProt Q5SZK8 (Q5SZK8 whole entry, looked up): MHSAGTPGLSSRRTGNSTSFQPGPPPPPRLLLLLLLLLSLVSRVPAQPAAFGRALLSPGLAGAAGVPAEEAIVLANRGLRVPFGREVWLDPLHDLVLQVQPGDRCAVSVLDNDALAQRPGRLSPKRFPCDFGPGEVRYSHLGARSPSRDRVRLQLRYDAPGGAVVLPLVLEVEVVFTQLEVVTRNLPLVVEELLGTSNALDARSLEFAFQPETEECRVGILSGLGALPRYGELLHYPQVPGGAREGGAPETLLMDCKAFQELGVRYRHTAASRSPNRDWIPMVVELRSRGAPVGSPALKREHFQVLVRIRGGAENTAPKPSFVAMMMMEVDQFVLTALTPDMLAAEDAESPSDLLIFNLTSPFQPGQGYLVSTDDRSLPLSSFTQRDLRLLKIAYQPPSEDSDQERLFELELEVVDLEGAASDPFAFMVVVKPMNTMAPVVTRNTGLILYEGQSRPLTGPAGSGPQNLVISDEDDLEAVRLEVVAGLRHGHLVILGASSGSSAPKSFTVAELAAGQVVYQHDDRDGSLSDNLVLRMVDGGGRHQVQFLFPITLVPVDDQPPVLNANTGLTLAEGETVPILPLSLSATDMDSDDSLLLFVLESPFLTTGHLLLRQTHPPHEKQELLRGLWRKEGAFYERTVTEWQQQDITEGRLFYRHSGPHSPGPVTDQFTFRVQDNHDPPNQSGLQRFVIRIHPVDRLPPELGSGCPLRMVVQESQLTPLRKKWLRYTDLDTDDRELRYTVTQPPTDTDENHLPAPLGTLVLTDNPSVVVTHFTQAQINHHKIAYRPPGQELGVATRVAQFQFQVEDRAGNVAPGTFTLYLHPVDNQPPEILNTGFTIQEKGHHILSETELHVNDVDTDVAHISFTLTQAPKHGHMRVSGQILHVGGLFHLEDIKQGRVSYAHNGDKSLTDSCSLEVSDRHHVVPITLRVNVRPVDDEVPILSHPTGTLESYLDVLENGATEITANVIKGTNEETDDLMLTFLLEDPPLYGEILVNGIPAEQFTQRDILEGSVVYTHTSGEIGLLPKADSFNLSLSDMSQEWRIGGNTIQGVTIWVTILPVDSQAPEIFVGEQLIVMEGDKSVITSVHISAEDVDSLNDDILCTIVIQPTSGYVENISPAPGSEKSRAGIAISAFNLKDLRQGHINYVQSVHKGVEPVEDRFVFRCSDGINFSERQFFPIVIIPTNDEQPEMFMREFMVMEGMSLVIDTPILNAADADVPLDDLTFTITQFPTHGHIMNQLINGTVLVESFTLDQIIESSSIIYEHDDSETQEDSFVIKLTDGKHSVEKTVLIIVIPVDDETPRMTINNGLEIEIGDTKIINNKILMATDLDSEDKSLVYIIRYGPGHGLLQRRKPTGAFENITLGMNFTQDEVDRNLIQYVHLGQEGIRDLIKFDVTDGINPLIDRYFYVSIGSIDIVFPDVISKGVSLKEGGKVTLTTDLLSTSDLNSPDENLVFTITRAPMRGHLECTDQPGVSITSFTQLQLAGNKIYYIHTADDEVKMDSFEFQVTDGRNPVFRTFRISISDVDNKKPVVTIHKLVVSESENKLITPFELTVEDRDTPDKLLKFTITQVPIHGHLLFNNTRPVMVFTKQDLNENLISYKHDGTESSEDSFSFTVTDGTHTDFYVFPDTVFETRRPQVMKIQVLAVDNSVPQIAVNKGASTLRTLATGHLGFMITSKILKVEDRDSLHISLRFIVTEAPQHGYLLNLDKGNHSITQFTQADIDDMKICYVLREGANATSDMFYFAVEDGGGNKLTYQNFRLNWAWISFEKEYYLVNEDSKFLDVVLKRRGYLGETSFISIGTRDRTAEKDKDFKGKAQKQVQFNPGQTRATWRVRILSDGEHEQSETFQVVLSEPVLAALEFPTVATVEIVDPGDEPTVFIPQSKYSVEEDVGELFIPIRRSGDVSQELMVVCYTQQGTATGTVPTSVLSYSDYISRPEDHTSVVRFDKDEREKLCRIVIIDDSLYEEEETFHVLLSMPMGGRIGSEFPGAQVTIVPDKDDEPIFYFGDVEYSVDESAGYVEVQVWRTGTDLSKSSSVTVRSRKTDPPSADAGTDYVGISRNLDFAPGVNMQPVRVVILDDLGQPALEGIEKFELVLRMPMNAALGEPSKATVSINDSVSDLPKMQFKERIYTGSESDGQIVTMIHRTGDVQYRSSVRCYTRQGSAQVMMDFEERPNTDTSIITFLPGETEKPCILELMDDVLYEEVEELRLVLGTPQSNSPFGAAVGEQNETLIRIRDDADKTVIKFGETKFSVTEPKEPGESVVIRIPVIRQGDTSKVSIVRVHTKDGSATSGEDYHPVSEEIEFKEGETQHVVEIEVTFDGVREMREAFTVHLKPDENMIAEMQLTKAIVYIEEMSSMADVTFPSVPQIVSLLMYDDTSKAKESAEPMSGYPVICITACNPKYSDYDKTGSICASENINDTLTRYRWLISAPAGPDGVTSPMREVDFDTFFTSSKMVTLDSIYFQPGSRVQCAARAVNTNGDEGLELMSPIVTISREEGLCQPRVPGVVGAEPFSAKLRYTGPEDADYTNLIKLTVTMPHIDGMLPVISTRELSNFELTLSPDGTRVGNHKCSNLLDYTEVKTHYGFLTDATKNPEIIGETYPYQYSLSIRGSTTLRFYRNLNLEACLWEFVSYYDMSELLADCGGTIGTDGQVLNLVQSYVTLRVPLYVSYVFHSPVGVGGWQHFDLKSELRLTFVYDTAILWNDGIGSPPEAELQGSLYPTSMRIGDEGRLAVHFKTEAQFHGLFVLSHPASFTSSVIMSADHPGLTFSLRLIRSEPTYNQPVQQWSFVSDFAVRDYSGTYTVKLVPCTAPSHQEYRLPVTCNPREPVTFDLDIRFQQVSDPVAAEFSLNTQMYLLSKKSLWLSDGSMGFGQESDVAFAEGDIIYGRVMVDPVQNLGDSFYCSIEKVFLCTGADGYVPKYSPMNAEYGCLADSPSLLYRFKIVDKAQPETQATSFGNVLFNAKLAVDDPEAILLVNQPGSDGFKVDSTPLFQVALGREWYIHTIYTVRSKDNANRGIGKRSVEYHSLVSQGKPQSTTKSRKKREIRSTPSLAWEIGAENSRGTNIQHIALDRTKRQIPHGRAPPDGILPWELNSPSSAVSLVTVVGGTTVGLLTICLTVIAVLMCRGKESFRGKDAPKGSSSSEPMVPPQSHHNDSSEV
inactive: nilotinib -0.108 | [1] 0.041 | dasatinib -0.071 | [2] -0.113 | [3] -0.014 | quisinostat -0.223 | tipifarnib -0.168 | [4] 0.048 | [5] 0.059 | [6] 0.04 | [7] 0.094 | vorinostat 0.048 | silmitasertib 0.085 | [8] -0.11 | entospletinib -0.003

FKBP1A (UniProt P62942)
Chain of UniProt P62942 (P62942 whole entry, looked up): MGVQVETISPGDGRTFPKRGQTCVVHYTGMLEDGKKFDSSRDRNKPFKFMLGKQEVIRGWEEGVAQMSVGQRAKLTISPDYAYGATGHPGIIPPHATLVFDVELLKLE
inactive: nilotinib 0.023 | [1] 0.002 | dasatinib -0.005 | [2] 0.081 | [3] -0.103 | quisinostat 0.012 | tipifarnib 0.038 | [4] -0.005 | [5] 0.002 | [6] -0.039 | [7] -0.154 | vorinostat 0.036 | silmitasertib -0.006 | [8] 0.068 | entospletinib 0.049

DSN1 (UniProt Q9H410)
active: vorinostat -0.358
inactive: nilotinib -0.006 | [1] 0.023 | dasatinib -0.022 | [2] 0.001 | [3] 0.011 | quisinostat -0.015 | tipifarnib -0.015 | [4] 0.05 | [5] 0.014 | [6] 0.031 | [7] -0.028 | silmitasertib -0.007 | [8] 0.008 | entospletinib -0.017

EEFSEC (UniProt P57772)
inactive: nilotinib 0.004 | [1] 0.01 | dasatinib -0.067 | [2] -0.03 | [3] 0.007 | quisinostat -0.043 | tipifarnib -0.003 | [4] 0.052 | [5] 0 | [6] -0.019 | [7] -0.022 | silmitasertib 0.052 | [8] -0.012 | entospletinib -0.009
active: vorinostat -0.325

FDFT1 (UniProt P37268)
inactive: nilotinib 0.032 | [1] -0.048 | dasatinib -0.012 | [2] -0.037 | [3] -0.008 | quisinostat -0.014 | tipifarnib -0.053 | [4] 0.005 | [5] 0.042 | [6] -0.025 | [7] -0.004 | vorinostat -0.006 | silmitasertib 0.041 | [8] 0.004 | entospletinib 0.06

FTL (UniProt P02792)
Chain of UniProt P02792 (P02792 whole entry, looked up): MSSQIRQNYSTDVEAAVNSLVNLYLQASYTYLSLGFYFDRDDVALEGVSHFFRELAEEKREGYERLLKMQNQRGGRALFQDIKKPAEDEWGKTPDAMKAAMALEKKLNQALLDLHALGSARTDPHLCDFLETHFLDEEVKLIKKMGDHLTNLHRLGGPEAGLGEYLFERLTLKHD
inactive: nilotinib -0.039 | [1] 0.035 | dasatinib -0.03 | [2] -0.038 | [3] -0.012 | quisinostat 0.043 | tipifarnib 0.017 | [4] 0.091 | [5] 0.009 | [6] 0.06 | [7] -0.064 | vorinostat 0.018 | silmitasertib 0.057 | [8] 0.011 | entospletinib -0.151

EXOC2 (UniProt Q96KP1)
Chain of UniProt Q96KP1 (Q96KP1 whole entry, looked up): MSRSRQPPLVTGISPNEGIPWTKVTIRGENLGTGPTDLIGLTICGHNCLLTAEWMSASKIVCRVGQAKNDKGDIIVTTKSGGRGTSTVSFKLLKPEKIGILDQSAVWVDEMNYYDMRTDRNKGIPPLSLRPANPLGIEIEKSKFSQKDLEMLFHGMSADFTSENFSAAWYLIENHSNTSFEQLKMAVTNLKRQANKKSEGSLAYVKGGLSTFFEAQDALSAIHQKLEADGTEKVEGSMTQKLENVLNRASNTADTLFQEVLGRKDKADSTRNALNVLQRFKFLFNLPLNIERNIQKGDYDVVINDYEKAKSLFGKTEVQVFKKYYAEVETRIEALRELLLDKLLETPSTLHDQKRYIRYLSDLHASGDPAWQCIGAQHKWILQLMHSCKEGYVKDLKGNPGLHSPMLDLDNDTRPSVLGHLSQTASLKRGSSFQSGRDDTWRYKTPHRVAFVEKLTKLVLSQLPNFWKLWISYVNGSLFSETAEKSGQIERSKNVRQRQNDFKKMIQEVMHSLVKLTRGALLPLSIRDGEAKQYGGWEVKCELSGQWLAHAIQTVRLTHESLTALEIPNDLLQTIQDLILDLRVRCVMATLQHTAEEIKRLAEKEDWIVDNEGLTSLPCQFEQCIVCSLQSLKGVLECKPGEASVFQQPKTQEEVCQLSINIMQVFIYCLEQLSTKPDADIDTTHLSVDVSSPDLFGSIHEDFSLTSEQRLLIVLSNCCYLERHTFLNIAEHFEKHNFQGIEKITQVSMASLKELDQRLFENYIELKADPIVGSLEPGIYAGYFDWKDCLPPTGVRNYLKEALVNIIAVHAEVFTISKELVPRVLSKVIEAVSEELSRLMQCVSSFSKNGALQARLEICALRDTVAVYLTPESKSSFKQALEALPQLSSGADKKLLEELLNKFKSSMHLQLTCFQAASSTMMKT
active: vorinostat -0.361
inactive: nilotinib 0.009 | [1] 0.018 | dasatinib -0.041 | [2] -0.009 | [3] 0.022 | quisinostat -0.088 | tipifarnib -0.022 | [4] 0.062 | [5] -0.003 | [6] -0.029 | [7] -0.012 | silmitasertib 0.031 | [8] 0.022 | entospletinib 0.024

EIF2B3 (UniProt Q9NR50)
active: vorinostat -0.244
inactive: nilotinib 0.001 | [1] 0.001 | dasatinib -0.049 | [2] 0.009 | [3] -0.024 | quisinostat -0.036 | tipifarnib -0.013 | [4] 0.022 | [5] -0.008 | [6] -0.009 | [7] -0.006 | silmitasertib 0.01 | [8] 0.009 | entospletinib -0.004

ESPL1 (UniProt Q14674)
inactive: nilotinib -0.013 | [1] 0.006 | dasatinib 0.044 | [2] 0.054 | [3] 0.02 | quisinostat 0.066 | tipifarnib -0.024 | [4] 0.021 | [5] -0.014 | [6] -0.055 | [7] 0.027 | vorinostat -0.21 | silmitasertib 0.098 | [8] 0.057 | entospletinib -0.066

DUS2 (UniProt Q9NX74)
Chain of UniProt Q9NX74 (Q9NX74 whole entry, looked up): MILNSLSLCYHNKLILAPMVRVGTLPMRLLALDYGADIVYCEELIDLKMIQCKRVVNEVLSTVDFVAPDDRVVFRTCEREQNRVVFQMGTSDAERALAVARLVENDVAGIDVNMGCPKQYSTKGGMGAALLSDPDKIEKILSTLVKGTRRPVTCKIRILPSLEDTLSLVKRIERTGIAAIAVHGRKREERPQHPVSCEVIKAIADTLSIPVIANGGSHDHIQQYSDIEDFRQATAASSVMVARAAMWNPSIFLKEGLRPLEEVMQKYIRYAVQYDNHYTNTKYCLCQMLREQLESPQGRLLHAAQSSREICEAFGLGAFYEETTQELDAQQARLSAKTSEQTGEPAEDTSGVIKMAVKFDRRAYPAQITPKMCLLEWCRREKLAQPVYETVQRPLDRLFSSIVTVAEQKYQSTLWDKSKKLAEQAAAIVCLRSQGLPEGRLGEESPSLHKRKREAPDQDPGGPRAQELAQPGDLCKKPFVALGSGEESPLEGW
active: silmitasertib 0.555
inactive: nilotinib 0.021 | [1] -0.035 | dasatinib 0.037 | [2] 0.011 | [3] -0.024 | quisinostat 0.088 | tipifarnib -0.019 | [4] 0 | [5] 0.014 | [6] -0.045 | [7] -0.01 | vorinostat -0.014 | [8] -0.037 | entospletinib -0.042

FYB1 isoform 3 (UniProt O15117)
inactive: nilotinib 0.042 | [1] 0.004 | dasatinib -0.017 | [2] -0.025 | [3] 0.001 | quisinostat -0.068 | tipifarnib -0.012 | [4] 0.034 | [5] 0.005 | [6] 0.021 | [7] 0.007 | vorinostat 0.002 | silmitasertib -0.021 | [8] 0 | entospletinib -0.006

FASTKD2 (UniProt Q9NYY8)
active: vorinostat -0.524
inactive: nilotinib -0.019 | [1] -0.006 | dasatinib -0.006 | [2] 0.016 | [3] -0.026 | quisinostat -0.027 | tipifarnib -0.02 | [4] 0.049 | [5] 0.027 | [6] 0.015 | [7] 0.008 | silmitasertib 0.044 | [8] 0.025 | entospletinib 0.013

EP400 isoform 5 (UniProt Q96L91)
inactive: nilotinib -0.05 | [1] -0.04 | dasatinib 0.001 | [2] -0.025 | [3] -0.005 | quisinostat -0.014 | tipifarnib 0.04 | [4] 0.012 | [5] 0.019 | [6] -0.003 | [7] -0.047 | silmitasertib 0.024 | [8] -0.025 | entospletinib -0.021
active: vorinostat -0.279

FIGNL1 (UniProt Q6PIW4)
inactive: nilotinib -0.011 | [1] 0.037 | dasatinib -0.101 | [2] 0.054 | [3] 0.068 | quisinostat -0.08 | tipifarnib -0.044 | [4] 0.035 | [5] -0.02 | [6] -0.035 | [7] -0.016 | silmitasertib 0.045 | [8] 0 | entospletinib 0.05
active: vorinostat -0.484

FIG4 (UniProt Q92562)
inactive: nilotinib -0.02 | [1] 0.144 | dasatinib -0.007 | [2] 0.08 | [3] 0.145 | quisinostat 0.077 | tipifarnib -0.038 | [4] 0.013 | [5] -0.066 | [6] 0.06 | [7] -0.037 | silmitasertib 0.017 | [8] 0.056 | entospletinib 0.052
active: vorinostat -0.517

ENO1, A0A2R8YEM5
inactive: nilotinib -0.021 | [1] -0.017 | dasatinib -0.013 | [2] 0.002 | [3] -0.021 | quisinostat -0.005 | tipifarnib 0.053 | [4] -0.026 | [5] 0.002 | [6] -0.008 | [7] -0.032 | vorinostat 0.119 | silmitasertib -0.005 | [8] 0.017 | entospletinib 0.04

FADS1, A0A0A0MR51
inactive: nilotinib 0.065 | [1] -0.078 | dasatinib 0.04 | [2] 0.02 | [3] 0.079 | quisinostat 0.004 | tipifarnib 0.069 | [4] 0.008 | [5] -0.114 | [6] 0.022 | [7] 0.054 | vorinostat 0.093 | silmitasertib -0.003 | [8] -0.046 | entospletinib -0.028
